Test results published in PubChem BioAssay (NCI).
Compounds without any hit were thinned out: in the full panel of roughly 83,000, 20% have a hit.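 Treatment: one concentration, 48 hours, 96-well format. Scoring: percent growth, with anything below 10 considered active.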 Calls of active or inactive are those of the source.

Key:
Assay in all cases: NCI-60 one-dose screen, 48 h (100 = growth as untreated, 0 = no growth, -100 = all killed)
Details in all cases: 10 µM unless noted
HT29 colon = tested on: HT29 colon
SNB-75 CNS = tested on: SNB-75 CNS
SNB-19 CNS = tested on: SNB-19 CNS
U251 CNS = tested on: U251 CNS
PC-3 prostate = tested on: PC-3 prostate
SK-MEL-5 melanoma = tested on: SK-MEL-5 melanoma
UACC-62 melanoma = tested on: UACC-62 melanoma
SK-MEL-28 melanoma = tested on: SK-MEL-28 melanoma
SK-MEL-2 melanoma = tested on: SK-MEL-2 melanoma
LOX IMVI melanoma = tested on: LOX IMVI melanoma

Measured: growth

N#Cc1ccc(C(=O)CSc2nc(Nc3ccc(S(N)(=O)=O)cc3)c3ccccc3n2)cc1
inactive: HT29 colon 112% | SNB-75 CNS 107% | SNB-19 CNS 100% | U251 CNS 114% | PC-3 prostate 89.4% | SK-MEL-5 melanoma 102% | UACC-62 melanoma 99.4% | SK-MEL-28 melanoma 109% | SK-MEL-2 melanoma 118%

Cc1cc2nc3c4cc(Cl)ccc4n(CC(=S)NCCN(C)C)c3nc2cc1C
inactive: SK-MEL-2 melanoma 70.7%
active: HT29 colon -32% | SNB-75 CNS -19.1% | SNB-19 CNS 4.89% | U251 CNS -54.8% | PC-3 prostate -30.1% | SK-MEL-5 melanoma -10.3% | UACC-62 melanoma -67.1% | SK-MEL-28 melanoma -91.3%

Nc1nc(N)c2c(n1)NC(c1ccc(F)cc1)CC(c1ccc(Nc3nc(NCCO)nc(Nc4ccc(Cl)cc4)n3)cc1)=N2 (stereo unspecified)
inactive: SNB-75 CNS 44.3% | PC-3 prostate 22.7% | UACC-62 melanoma 49.8% | SK-MEL-2 melanoma 26.3%
active: HT29 colon -52.1% | SNB-19 CNS 8.01% | U251 CNS -76.6% | SK-MEL-5 melanoma -81% | SK-MEL-28 melanoma -82.9%

COc1ccc(/C=N/NC(=O)c2[nH]c3ccc(Br)cc3c2-c2ccccc2)o1
active: HT29 colon -26.9% | SK-MEL-5 melanoma -29% | SK-MEL-2 melanoma -13%
inactive: SNB-75 CNS 50.3% | SNB-19 CNS 30.8% | U251 CNS 19.5% | PC-3 prostate 22.6% | UACC-62 melanoma 43.7% | SK-MEL-28 melanoma 63.3%

COc1cc(/C=C/C(=O)c2cc(OC)c(OC)c(OC)c2)ccc1OCc1ccccc1
inactive: SNB-75 CNS 13% | SNB-19 CNS 34% | U251 CNS 13.6% | PC-3 prostate 40.1% | SK-MEL-5 melanoma 63.2% | UACC-62 melanoma 38.8% | SK-MEL-28 melanoma 78.8%
active: HT29 colon 5.03%

C=C1CC[C@H]2[C@@](C)(CCC3OC(c4ccc(OCc5cn(C6CC(OC(C)=O)C(OC(C)=O)C(COC(C)=O)O6)nn5)cc4)OC[C@]32C)[C@@H]1/C=C/C1=CCOC1=O (stereo partly specified)
active: SK-MEL-5 melanoma 0.123%
inactive: HT29 colon 84.1% | SNB-75 CNS 94.8% | SNB-19 CNS 88.3% | U251 CNS 92.9% | PC-3 prostate 62% | UACC-62 melanoma 70.5% | SK-MEL-28 melanoma 100% | SK-MEL-2 melanoma 100%

COC(=O)C1CN(S(=O)(=O)/N=C2\NC(=O)NC2=C(Cl)Cl)C1
inactive: HT29 colon 111% | SNB-75 CNS 113% | SNB-19 CNS 100% | U251 CNS 105% | PC-3 prostate 99.3% | SK-MEL-5 melanoma 100% | UACC-62 melanoma 95.7% | SK-MEL-28 melanoma 112%

NC(=O)c1c(NC(=O)c2ccc(C3CCCCC3)cc2)sc2c1CCC(=O)C2
inactive: SNB-75 CNS 43.2% | SNB-19 CNS 25.5% | U251 CNS 10.7% | PC-3 prostate 16.1% | UACC-62 melanoma 26.4% | SK-MEL-28 melanoma 31.7% | SK-MEL-2 melanoma 25.7%
active: HT29 colon 2.41%

CCOC(=O)c1sc(N)c(C(=O)OCC)c1C
inactive: HT29 colon 43.4% | SNB-75 CNS 36% | SNB-19 CNS 71.7% | U251 CNS 44.2% | PC-3 prostate 54.4% | UACC-62 melanoma 57.7% | SK-MEL-28 melanoma 78.8% | SK-MEL-2 melanoma 75.2%

O=C(N/N=C/c1ccc(Br)s1)c1[nH]c2ccc(Br)cc2c1-c1ccccc1
active: HT29 colon 5.61% | SK-MEL-5 melanoma -27.3%
inactive: SNB-75 CNS 39.5% | SNB-19 CNS 31.3% | U251 CNS 24.4% | PC-3 prostate 28.8% | UACC-62 melanoma 41.7% | SK-MEL-2 melanoma 18.7%

Cc1cccc2sc(/N=C(\N)C(Cl)(Cl)Cl)nc12
inactive: SNB-75 CNS 81.6% | SNB-19 CNS 90.3% | U251 CNS 95.1% | PC-3 prostate 103% | SK-MEL-5 melanoma 99.6% | UACC-62 melanoma 97.6% | LOX IMVI melanoma 113% | SK-MEL-28 melanoma 112%

COc1ccc(Cc2nn(CC(=O)N/N=C/c3ccc(Cl)cc3)c(=O)c3c(C)noc23)cc1
inactive: HT29 colon 92.4% | SNB-19 CNS 67.5% | U251 CNS 71.4% | PC-3 prostate 78.9% | UACC-62 melanoma 99.2% | SK-MEL-28 melanoma 97.9% | SK-MEL-2 melanoma 90.8%
active: SNB-75 CNS -4.27%

CC1=C(C)C(=O)C(Nc2cccc(C(F)(F)F)c2)=C(Cl)C1=O
inactive: HT29 colon 103% | SNB-75 CNS 66.5% | SNB-19 CNS 92.4% | U251 CNS 79% | PC-3 prostate 64.4% | UACC-62 melanoma 80.2% | SK-MEL-28 melanoma 98.3% | SK-MEL-2 melanoma 85.8%

COc1cc(/C=C/C(=O)c2cc(OC)c(OC)c(OC)c2)ccc1Oc1nc(NCCO)nc(N2CCOCC2)n1
inactive: SNB-75 CNS 15.2% | SNB-19 CNS 12.4% | PC-3 prostate 37.7% | SK-MEL-28 melanoma 31.5%
active: HT29 colon -21.5% | U251 CNS -36.9% | SK-MEL-5 melanoma 3.03% | UACC-62 melanoma -4.12% | SK-MEL-2 melanoma -3.2%

CO/N=C1\CCc2c(sc(NC(=O)c3cccc(C(F)(F)F)c3)c2C(N)=O)C1
active: SNB-75 CNS -58.4% | U251 CNS 3.28%
inactive: HT29 colon 51.2% | SNB-19 CNS 27.7% | PC-3 prostate 64.8% | UACC-62 melanoma 76.8% | SK-MEL-28 melanoma 60.3% | SK-MEL-2 melanoma 63.9%

NS(=O)(=O)c1cccc(Nc2nc(SCC(=O)c3ccc(Br)cc3)nc3ccccc23)c1
inactive: HT29 colon 90.2% | SNB-75 CNS 10.9% | SNB-19 CNS 35.3% | U251 CNS 59.7% | PC-3 prostate 36.5% | SK-MEL-5 melanoma 58.7% | UACC-62 melanoma 59.1% | SK-MEL-2 melanoma 89.9%

COc1ccc(C(=O)/C=C/c2ccc(OCc3ccc(C)cc3)c(OC)c2)cc1OC
inactive: HT29 colon 68.8% | SNB-75 CNS 72% | SNB-19 CNS 69.8% | U251 CNS 49.9% | PC-3 prostate 55.9% | SK-MEL-5 melanoma 64.5% | UACC-62 melanoma 54.5% | SK-MEL-28 melanoma 82.3% | SK-MEL-2 melanoma 94.3%

O=C(N/N=C/c1ccc([N+](=O)[O-])s1)c1[nH]c2ccc(Br)cc2c1-c1ccccc1
inactive: SNB-75 CNS 26.2% | SNB-19 CNS 27.1% | PC-3 prostate 26.5% | UACC-62 melanoma 17.6% | SK-MEL-28 melanoma 38.5%
active: HT29 colon -22.4% | U251 CNS 9.11% | SK-MEL-5 melanoma -76.6% | SK-MEL-2 melanoma -19.4%

Cc1ccc(CNS(=O)(=O)/N=C2\NC(=O)NC2=C(Cl)Cl)cc1
inactive: HT29 colon 15.7% | SNB-19 CNS 46.9% | U251 CNS 39.1% | PC-3 prostate 38.9% | UACC-62 melanoma 77.3% | SK-MEL-2 melanoma 28.8%
active: SNB-75 CNS -2.97%

CC1=C(C)C(=O)C(Nc2ccccc2)=C(Cl)C1=O
inactive: HT29 colon 99.1% | SNB-75 CNS 65.4% | SNB-19 CNS 88.8% | U251 CNS 84.3% | PC-3 prostate 73.9% | UACC-62 melanoma 90.3% | SK-MEL-28 melanoma 106% | SK-MEL-2 melanoma 85.5%

NS(=O)(=O)c1ccc(Nc2nc(Nc3ccccc3)nc(-n3nc(-c4ccccc4)cc3-c3ccccc3)n2)cc1
inactive: SNB-75 CNS 56.4% | SNB-19 CNS 50.1% | U251 CNS 33.3% | PC-3 prostate 26.7% | SK-MEL-5 melanoma 39.2% | UACC-62 melanoma 54.8% | SK-MEL-2 melanoma 56.3%
active: HT29 colon 4.52%

COc1cc(/C=C/C(=O)c2cc(OC)c(OC)c(OC)c2)ccc1OCc1ccc(F)cc1
inactive: SNB-19 CNS 49.8% | U251 CNS 33.8% | PC-3 prostate 35% | SK-MEL-5 melanoma 58.7% | UACC-62 melanoma 43.9% | SK-MEL-2 melanoma 90%
active: HT29 colon 4.34% | SNB-75 CNS 8.67%

COc1ccc(/C=C2\SC(=Nc3cc(C)[nH]n3)NC2=O)cc1
inactive: HT29 colon 107% | SNB-75 CNS 95.2% | SNB-19 CNS 90.8% | U251 CNS 98.1% | PC-3 prostate 81% | SK-MEL-5 melanoma 95.7% | UACC-62 melanoma 90.6% | SK-MEL-2 melanoma 121%

COc1ccc(CNS(=O)(=O)/N=C2\NC(=O)NC2=C(Cl)Cl)cc1
active: HT29 colon 8.17% | SNB-75 CNS -23.1%
inactive: SNB-19 CNS 30% | U251 CNS 14.8% | PC-3 prostate 28% | UACC-62 melanoma 27.4% | SK-MEL-28 melanoma 48.7% | SK-MEL-2 melanoma 29.1%

COc1ccc([C@@H]2c3[nH]c4ccccc4c3CC3C(=O)N(C4CCN(Cc5c(F)cccc5F)CC4)CC(=O)N32)c(OC)c1 (stereo partly specified)
active: SK-MEL-5 melanoma -9.17% [5.26 µM]
inactive: HT29 colon 44% [5.26 µM] | SNB-75 CNS 22.3% [5.26 µM] | SNB-19 CNS 64.2% [5.26 µM] | U251 CNS 62% [5.26 µM] | PC-3 prostate 35.2% [5.26 µM] | UACC-62 melanoma 78.9% [5.26 µM] | SK-MEL-2 melanoma 74.5% [5.26 µM]

CC(=NNc1ncnc2ccccc12)c1ccc(S(C)(=O)=O)cc1
inactive: HT29 colon 112% | SNB-75 CNS 103% | SNB-19 CNS 97.6% | U251 CNS 117% | PC-3 prostate 87.9% | SK-MEL-5 melanoma 101% | UACC-62 melanoma 96.1% | SK-MEL-28 melanoma 113% | SK-MEL-2 melanoma 112%

CCOC(=O)c1sc(NCC(=O)Nc2cccc([N+](=O)[O-])c2)c(C(=O)OCC)c1C
active: HT29 colon -42.7% | SNB-75 CNS -37.6% | SNB-19 CNS -6.96% | U251 CNS -7.36% | PC-3 prostate -9.82% | UACC-62 melanoma -72.4% | SK-MEL-28 melanoma -30.9% | SK-MEL-2 melanoma -24%

N#Cc1nc(-c2ccccc2)oc1N1CC[C@@H](CO)C1
inactive: HT29 colon 107% | SNB-75 CNS 98.3% | SNB-19 CNS 94% | U251 CNS 103% | PC-3 prostate 92.2% | SK-MEL-5 melanoma 99.6% | UACC-62 melanoma 92.4% | SK-MEL-2 melanoma 110%

COc1ccc(C(=O)c2cc(C(=O)/C=C/c3c(Cl)cccc3Cl)c3cc(C)ccn23)cc1
inactive: HT29 colon 103% | SNB-75 CNS 76.7% | SNB-19 CNS 98.8% | U251 CNS 100% | PC-3 prostate 91.3% | UACC-62 melanoma 94% | SK-MEL-2 melanoma 101%

O=C(N/N=C/c1ccc([N+](=O)[O-])o1)c1[nH]c2ccc(Br)cc2c1-c1ccccc1
active: HT29 colon 9.21% | SK-MEL-5 melanoma -84% | UACC-62 melanoma 6.4% | SK-MEL-2 melanoma -12.4%
inactive: SNB-75 CNS 17.7% | SNB-19 CNS 22% | U251 CNS 13.3% | PC-3 prostate 16.2%

COc1cccc(NC2=CC(=O)C(C)=C(C)C2=O)c1
inactive: HT29 colon 98.3% | SNB-75 CNS 99.8% | SNB-19 CNS 97.7% | U251 CNS 95.1% | PC-3 prostate 36.3% | UACC-62 melanoma 91.8% | SK-MEL-28 melanoma 96.5% | SK-MEL-2 melanoma 83.6%

CSc1ccc2c(c1)N(C(=O)/C(C#N)=C/c1c[nH]c3ccccc13)c1ccccc1S2
active: SNB-75 CNS 8.61%
inactive: HT29 colon 12.2% | SNB-19 CNS 41% | U251 CNS 42.1% | PC-3 prostate 28.8% | UACC-62 melanoma 41.8%
